Screen size: about 10,000 compounds; fewer than 10 were called active. The rule behind the calls is not given here. A selection follows.
Assay: Vibrio cholerae motility inhibitors, OD read-out (AID 588778)
Conditions: stronger effect = higher value
[1] = measured here: bacterial viability at 10 ug/mL

| Compound | inhibition (concentration not given here) | inhibition [1] [%] |
| --- | --- | --- |
| COc1ccc(C2/C(=C(\O)c3ccc(C)cc3)C(=O)C(=O)N2c2ncc(S(=O)(=O)c3ccc([N+](=O)[O-])cc3)s2)cc1 (configuration not stated) | -0.505% (inactive) | -2.23 |
| Cc1cc(NC(=O)CC2C(=O)N(c3ccccc3)C(=S)N2CCc2ccc(F)cc2)no1 (configuration not stated) | 13.3% (inactive) | 9.96 |
| Cc1ccc(NNC(=O)C(c2ccccc2)c2ccccc2)cc1 | 7.31% (inactive) | 10 |
| Cc1ccc(CN2CC(C(=O)O)CC2=O)cc1 (configuration not stated) | 14.2% (inactive) | -5.3 |
| Cc1ccccc1NC(=O)NNc1ccc(F)cc1 | 15.9% (inactive) | 1.32 |
| CCOC(=O)c1sc(NC(=O)COc2ccc(Cl)cc2Cl)cc1C | 19.1% (inactive) | 13.9 |
| CCOc1ccc2nc(SCC(=O)Nc3ccc4c(c3)OCO4)[nH]c2c1 | 4.79% (inactive) | 2.6 |
| Cn1cc(C2CC(=O)N(c3c(Cl)cccc3Cl)C2=O)c2ccccc21 (configuration not stated) | -0.44% (inactive) | 3.05 |
| CC12CCC(C(=O)NCc3ccc4c(c3)OCO4)(c3nc4ccccc4nc31)C2(C)C (configuration not stated) | 3.2% (inactive) | 0.26 |
| O=[N+]([O-])c1cccc(N2CCOCC2)c1 | 17.3% (inactive) | 4.88 |
| OC(COCc1ccc(Cl)cc1)CN1CCN(c2cccc(Cl)c2)CC1 (configuration not stated) | 37.3% (inactive) | 11.7 |
| COc1ccc(C(=O)CSc2nc(=O)cc(N)n2-c2ccc(C)cc2)cc1OC | -12% (inactive) | -11.4 |
| O=C(CS(=O)(=O)Cc1ccccc1)N1CCN(Cc2ccc3c(c2)OCO3)CC1 | 12.5% (inactive) | 2.65 |
| CN(CCc1ccccn1)S(=O)(=O)c1ccccc1 | 4.78% (inactive) | -3.86 |
| COc1ccc(C(=O)ON2C(=O)CCC2=O)cc1I | 4.65% (inactive) | -0.225 |
| Cc1cc(NC(=O)c2ccccc2Cl)c(OC(=O)c2ccccc2Cl)cc1C | -5.73% (inactive) | -9.05 |
| O=C(Oc1ccccn1)C1COc2ccccc2O1 (configuration not stated) | -4.64% (inactive) | -1.04 |
| Cn1nnc2cc(NC(=O)NCc3ccco3)ccc21 | 9.79% (inactive) | 6.21 |
| COc1cc(N2C(=O)c3cccc4c([N+](=O)[O-])ccc(c34)C2=O)ccc1-n1nc(C)cc1C | 3.2% (inactive) | -0.9 |
| CC(=O)Nc1sc(/C(C#N)=C/c2ccc(N(C)C)cc2)nc1-c1ccc(C)cc1 | 2.79% (inactive) | -2.29 |
| O=[N+]([O-])c1ccccc1OCCCNCc1ccco1 | 11% (inactive) | 4.43 |
| CC(C)(C)SCCNC(=S)Nc1ccccc1 | 32.6% (inactive) | 4.53 |
| COC(=O)C1=C(C)N=C2SCCC(=O)N2C1/C=C/c1ccccc1 (configuration not stated) | -20.3% (inactive) | -9.41 |
| CCSc1ncc(Cl)c(C(=O)Nc2c(C)n(C)n(-c3ccccc3)c2=O)n1 | -0.94% (inactive) | -0.4 |
| CC(=O)N(Cc1cc2ccc(C)cc2[nH]c1=O)c1ccc(C)cc1C | -16.5% (inactive) | -2.06 |
| O=C(O)CCCCN1Cc2ccccc2C1 | 2.35% (inactive) | 7.06 |

From PubChem BioAssay AID588778 (Southern Research Institute, 2011)
